Reference: PubChem BioAssay (EPA / NIEHS)
Values joined by “and” are separate entries in the source; they are usually repeats but may differ in a detail not shown here. Equal values may be shown once. Active and inactive are the calls of the source. Rule for the calls: active = hit-call score of the fitted dose curve at least 0.9, where 1 is the maximum; inactive = score below 0.9.

read-out: Macrophage Inflammatory Protein-1 Alpha (MIP1a), CCL3 (gene 6348); experiment: BSK_IMphg_MIP1a: BioMAP Diversity Plus: IMphg Assay for Macrophage Inflammatory Protein-1 Alpha (MIP1a) Biomarker Activity (AID 2284255); conditions: primary human endothelial cells with macrophages
Protocol: BSK_IMphg is a cell-based, multiplexed-readout assay that uses venular endothelial cells and macrophages, a human vascular primary cell, with measurements taken at 24 hours after chemical dosing in a microplate: 96-well plate.BSK_IMphg_MIP1a is an assay component measured in the BSK_IMphg assay. It measures MIP-1a antibody related to regulation of gene expression using ELISA technology.Data from the assay component BSK_IMphg_MIP1a was analyzed at the endpoint, BSK_IMphg_MIP1a, in the positive analysis fitting direction relative to DMSO as the negative control and baseline of activity. Using a type of binding reporter, gain or loss-of-signal activity can be used to understand protein changes. To generalize the intended target to other relatable targets, this assay endpoint is annotated to the 'cytokine' intended target family, where the subfamily is 'inflammatory factor'.
The levels of cell surface (or secreted, indicated by the prefix "s") biomarker endpoints were measured by ELISA. Overt cytotoxicity to cells in confluent adherent cultures (all systems other than the BT system) was assessed by measuring total protein levels using sulforhodamine B (SRB) staining in parallel cultures at the time of biomarker measurements, indicated as SRB endpoints. For proliferation assays for adherent cell types, individual cell types are cultured at sub-confluence and relative cell numbers quantified by SRB staining at time points optimized for each system (48 h: 3C and CASM3C systems; 72 h: BT and HDF3CGF systems; 96 h: SAg system). SRB was performed by staining cells with 0.1% SRB after fixation with 10% TCA and reading wells at 560 nm.Viability and proliferation of PBMC (T cells) was quantified by Alamar Blue reduction for the SAg and BT systems. For PBMC viability (referred to as PBMC Cytotoxicity within the assay endpoint names), cells were plated (75,000/well in a 96-well plate) and then chemical samples added for 1 h before addition of activators, SEB and TSST-1 (20 ng/mL final concentration each). Cells were incubated for 90 h. Then, Alamar Blue (20 uL/well) (Invitrogen, Cat DAL1100) was added for 6 h, and the plates were read with a fluorescence microplate reader at 546/580 nm (excitation/emission). For PBMC proliferation, cells were plated and activated as above but incubated for only 16 h prior to addition of Alamar Blue. Plates were read after 6 h.

| Structure (SMILES) | outcome | AC50 |
| --- | --- | --- |
| FC(F)=C(F)C(F)(F)C(F)(F)C(F)(F)C(F)(F)C(F)(F)C(F)(F)F | inactive | – |
| O=S(=O)(O)CCC(F)(F)C(F)(F)C(F)(F)C(F)(F)C(F)(F)C(F)(F)F | inactive | – |
| OC(O)(C(F)C(O)(O)C(F)(F)F)C(F)(F)F | – | 5.44 µM (active) and 7.95 µM (active) |
| O=C(Cl)C(F)(F)C(F)(F)C(F)(F)C(=O)Cl | inactive | – |
| FC(F)(F)C(F)(F)C(F)(F)C(F)(F)C(F)(F)C(F)(F)I | inactive | – |
| FC(F)(F)COC(OCC(F)(F)F)OCC(F)(F)F | inactive | – |
| NCC(F)(F)C(F)(F)C(F)(F)C(F)(F)F | inactive | – |
| OCCC(F)(F)C(F)(F)C(F)(F)C(F)(F)F | inactive | – |
| C[Si](C)(C)C(F)(F)C(F)(F)C(F)(F)F | inactive | – |
| FC(F)C(F)(F)COCC1CO1 (stereo not given) | inactive | – |
